Drawing on ChEMBL document CHEMBL1157539, “Thousands of chemical starting points for antimalarial lead identification” (Nature, 2010), this text covers Inhibition for 40 compounds.

The test has as its system Plasmodium falciparum. The test is described as follows: GSK_TCMDC: Inhibition of Plasmodium falciparum 3D7 in whole red blood cells, using parasite LDH activity as an index of growth. Test compounds present at 2uM. The test is classed as functional.
The Inhibition is the share of the control response that was lost under treatment. A high value points to strong suppression. `CC(C)(C)Oc1ccc(NC(=O)c2ccccc2O)cc1` showed an Inhibition of 86%.

The compound `Cc1cccc(C(=O)NC(NC(=S)Nc2ccc([N+](=O)[O-])cc2)C(Cl)(Cl)Cl)c1` (stereo not given) yielded an Inhibition of 96%.

`N=C(N)NC(=O)Nc1cc(Cl)c(F)c(Cl)c1`: the Inhibition turned out to be 100%.

The compound `COc1ccc(-c2cc3nc4c(c(NCCCn5ccnc5)n3n2)CCCC4)cc1` showed an Inhibition of 95%.

`CC(=NNC(=N)N)c1ccc2c(ccc3ccccc32)c1.Cl` yielded an Inhibition of 100%.

In turn, `CCCN1CCC=C(c2cccc(Nc3nccc(Nc4cc(OC)ccc4C)n3)c2)C1.Cl` yielded an Inhibition of 88%.

`Nc1nc(N)c2c(Cc3ccc(Br)cc3)cccc2n1` gave an Inhibition of 99%.

Consider `CCC(C)NS(=O)(=O)c1ccc2nc(Nc3ccc(C)c(Cl)c3)n([C@H](C)C(C)(C)C)c2c1` (stereo not given in full), for which the Inhibition came to 98%.

`CCOc1ccc(C(C)NC(=O)Nc2ccccc2)cc1OCC` (stereo not given): the Inhibition was found to be 96%.

For `COc1ccccc1C1CC(c2ccc(C)cc2)=NN1C(=O)c1ccccc1` (stereo not given), the Inhibition stood at 98%.

For `CC(C)(CNC(=O)[C@@H]1CCCCN1)c1nc(-c2ccc(Cl)c(O)c2)c(-c2ccncc2)[nH]1.Cl`, the Inhibition was determined as 97%.

`O=C(/C=C/c1ccc([N+](=O)[O-])cc1)N1CCC(NS(=O)(=O)c2ccc(Br)cc2)CC1`: the Inhibition was found to be 93%.

`COc1cc2c(cc1COc1ccccc1)CCN1Cc3cc(OC)c(OC)cc3CC21` (stereo not given): the Inhibition was found to be 99%.

As for `O=C(/C=C/c1ccc(Cl)c(Cl)c1)NCCCCCN1CCCN(C(=O)Nc2ccc(Cl)c(Cl)c2)CC1`, the Inhibition is given as 100%.

Take `COc1cc(Cc2cnc(N)nc2N)cc(OCCCCCC(N)=O)c1OC`: the Inhibition is listed as 90%.

For `N#Cc1ccc2c(c1)CCN(CCCn1c(-c3ccc4ccccc4c3)nc3ccncc31)CC2`, the Inhibition is on record as 100%.

As to `CCOc1ccccc1CNc1nccc(NCc2ccc(Cl)cc2Cl)n1`, the Inhibition worked out at 83%.

As for `FC(F)(F)c1ccc2[nH]ccc(=NN=Cc3ccccc3Cl)c2c1`, the Inhibition is 100%.

Take `CCCc1cc(=O)[nH]c(-n2nc(C)cc2NC(=O)c2cc3ccccc3o2)n1`: the Inhibition is given as 90%.

On to `O=C(N[C@@H](CC1CCCCC1)C(=O)NCCN1CCCCC1)c1ccc(O)c(-c2cccc(C(F)(F)F)c2)c1`, for which the Inhibition turned out to be 99%.

As for `O=C(NCC1CCC(C(=O)NC2CCCc3ccccc32)CC1)c1ccc(O)c(-c2ccc(Cl)c(Cl)c2)c1` (stereo not given), the Inhibition is recorded as 93%.

`O=C(O)C(F)(F)F.O=S(=O)(NCCN1CCCC1)c1cccc(-c2ccc(CNCc3ccccc3)cc2)c1` came in with an Inhibition of 95%.

Compound `COc1ccc(NS(=O)(=O)c2ccccc2Br)cc1N1CCN(C)CC1.Cl` yielded an Inhibition of 94%.

Regarding `O=C(Cc1ccccc1)NC1(c2ccccc2)CCN(CCc2c[nH]c3ccc(F)cc23)CC1`, the Inhibition was found to be 87%.

With `COc1ccc2ccc(F)c(CC(=O)N3CCOC(CNCc4cccc(-c5ccsc5)n4)C3)c2n1` (stereo not given), the Inhibition is reported as 92%.

The compound `O=C(O)C(F)(F)F.c1ccc(CNCc2ccc(-c3cccc(-c4nc5ccccc5[nH]4)c3)cc2)cc1` returned an Inhibition of 100%.

As to `O=C(Nc1ccccc1F)NC1CCN(c2ccnc(Nc3ccc(F)cc3)n2)C1` (stereo not given), the Inhibition was 95%.

`O=C(O)C(F)(F)F.c1cc(-c2ccc(CNCc3ccc(-c4csnn4)cc3)cc2)cc(-c2nc3ccccc3[nH]2)c1` displayed an Inhibition of 100%.

Regarding `CCCc1c(C(=O)Nc2ccc3c(c2)CCN(C2CCC2)CC3)cnn1-c1ccc(Cl)cc1.O=C(O)C(F)(F)F`, the Inhibition amounted to 92%.

Consider `O=C(Nc1cccc(-c2nn3ccccc3c2-c2ccnc(Nc3cccc(C(F)(F)F)c3)n2)c1)c1c(F)cccc1F`, for which the Inhibition amounted to 97%.

Regarding `COc1ccc(OCCn2cc(C(=O)c3ccco3)c3ccccc32)cc1`, the Inhibition is 98%.

`O=C(O[C@@H]1CN[C@H](C#Cc2cc3ncnc(Nc4ccc5c(cnn5Cc5cccc(F)c5)c4)c3s2)C1)N1CCCC1` registered an Inhibition of 86%.

Take `CC[C@H](N/C(=N\c1ccc(-c2ccccc2)cc1)Nc1ccc(C#N)cc1O)c1ccccc1`: the Inhibition is recorded as 99%.

As to `CCN(CC)CC(O)c1cc(-c2ccc(C)cc2)nc2c(C)cc(C)cc12.Cl` (stereo not given), the Inhibition was determined as 100%.

Compound `COc1ccc(/N=[N+](\[O-])c2ccccc2/[N+]([O-])=N/c2ccc(OC)cc2)cc1` registered an Inhibition of 84%.

Take `COc1ccc(C(=O)N2CCC(CN3CCOC(c4ccccc4)(c4ccccc4)C3)CC2)cc1`: the Inhibition came out at 95%.

In turn, `C=CCOC(=O)N1CCC(CNCc2cccc(-c3ccc(-c4nc5cccc(C)c5[nH]4)cc3)c2)C1.O=C(O)C(F)(F)F` (stereo not given) had an Inhibition of 100%.

On to `c1cc(Nc2nccc(-c3cnn4ncccc34)n2)cc(-c2cnco2)c1`, for which the Inhibition worked out at 96%.

The compound `Cc1ccc(O)cc1Nc1c(C(N)=O)cnc2ccc(-c3cncs3)cc12` had an Inhibition of 100%.

In turn, `O=C(Nc1ccc(CN2CCN(S(=O)(=O)c3cccc(Cl)c3)CC2)cc1)c1cccs1.O=C(O)C(F)(F)F` had an Inhibition of 84%.
